Test results from PubChem BioAssay (NCATS).
Records with an inconclusive call do not appear. Calls of active or inactive are those of the source. Unless noted, calls come from the whole dose curve; as a rule, active = well fitted curve in the direction sought with a large enough effect; inconclusive = small, poorly fitted or top-dose-only effect, or another doubt; inactive = no such curve, though single readings can be large; an effect the other way counts as inactive or inconclusive.

Experiments:
[1] = target: Lysosomal acid glucosylceramidase (Homo sapiens) (UniProt P04062); assay: Glucocerebrosidase-p2 (AID 348; in the data active = potency below about 10 µM; note: potency is the fitted concentration of half-maximal effect); settings: purified GBA, blue fluorogenic substrate, 40 min
Chain of Lysosomal acid glucosylceramidase (Homo sapiens) (P04062 whole entry, looked up): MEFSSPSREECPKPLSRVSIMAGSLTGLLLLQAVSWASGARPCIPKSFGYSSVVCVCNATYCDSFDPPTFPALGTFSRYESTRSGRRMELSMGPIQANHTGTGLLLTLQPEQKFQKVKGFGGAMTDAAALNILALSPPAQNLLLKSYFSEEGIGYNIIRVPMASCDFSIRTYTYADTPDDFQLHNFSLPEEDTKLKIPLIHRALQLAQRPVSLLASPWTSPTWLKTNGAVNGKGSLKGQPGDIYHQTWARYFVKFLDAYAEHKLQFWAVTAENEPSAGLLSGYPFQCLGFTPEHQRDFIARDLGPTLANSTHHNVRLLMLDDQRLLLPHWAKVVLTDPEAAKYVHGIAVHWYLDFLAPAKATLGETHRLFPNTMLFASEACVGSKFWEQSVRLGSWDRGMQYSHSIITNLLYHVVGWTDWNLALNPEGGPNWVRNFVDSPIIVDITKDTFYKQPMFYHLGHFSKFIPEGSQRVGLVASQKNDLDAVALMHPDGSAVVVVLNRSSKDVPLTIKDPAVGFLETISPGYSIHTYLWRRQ
Procedure, shortened: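 Normal human glucocerebrosidase (0.2 nM) with blue fluorogenic substrate (80 uM final) in citrate/phosphate pH 5.9 with 10mM sodium taurocholate, 0.01% tween-20; 40 min RT, NaOH/glycine stop; fluorescence Ex 365/Em 440; AC50 from a titration from 0.6 nM upwards.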

[2] = target: Cytochrome P450 1A2 (Homo sapiens) (UniProt P05177); assay: p450-cyp1a2 (AID 410; calls by dose curve; note: potency is the fitted concentration of half-maximal effect;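 for activity change, negative = inhibition: -100% = full effect of reference inhibitor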); settings: recombinant CYP1A2, luciferin-ME demethylation, luminescence; series mostly up to 57 µM
Chain of Cytochrome P450 1A2 (Homo sapiens) (P05177 whole entry, looked up): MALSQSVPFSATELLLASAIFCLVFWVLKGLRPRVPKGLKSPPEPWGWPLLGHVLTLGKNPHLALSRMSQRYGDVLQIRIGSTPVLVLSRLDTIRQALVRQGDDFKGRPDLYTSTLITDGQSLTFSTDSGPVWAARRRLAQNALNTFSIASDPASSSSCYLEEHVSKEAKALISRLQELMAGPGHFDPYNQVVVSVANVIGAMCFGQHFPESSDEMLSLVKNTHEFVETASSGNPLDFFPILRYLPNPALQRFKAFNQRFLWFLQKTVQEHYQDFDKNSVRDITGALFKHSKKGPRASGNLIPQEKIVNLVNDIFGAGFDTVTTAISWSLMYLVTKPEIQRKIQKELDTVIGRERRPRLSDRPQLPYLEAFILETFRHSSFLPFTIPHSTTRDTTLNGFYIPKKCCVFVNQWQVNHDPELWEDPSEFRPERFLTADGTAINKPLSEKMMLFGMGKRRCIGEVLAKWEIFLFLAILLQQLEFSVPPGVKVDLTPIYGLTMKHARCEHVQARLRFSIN
Procedure, shortened: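 Read-out is luminescence from luciferin produced by CYP1A2 demethylation of Luciferin-ME (100uM, at Km). Detection reagent stopped the 60 min NADPH-dependent reaction; signals were normalized to 57 uM furafylline.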

[3] = Stat Signaling Pathway (AID 446; active = well fitted curve in either direction with a large enough effect, not every such curve was filed as active;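 note: ME-180 cervical cancer cells given 40 pM IL-6 alongside compound; SIE-controlled beta-lactamase reporter measured as 460/530 nm FRET emission ratio; % is set by controls: 0 for no effect and ±100 for the full control effect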); settings: ME-180 SIE beta-lactamase reporter, IL-6 stimulated, 5 h; at 7.69 µM (top of the series) unless noted
Procedure, shortened: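 Overnight-plated ME-180 cells bearing a STAT Inducible Element beta-lactamase reporter; 5 h co-exposure to compound and 40 pM IL-6; values normalized to 300 pM IL-6 and 125 nM JAK inhibitor controls.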

[4] = target: Glucocorticoid receptor (Homo sapiens) (UniProt P04150); assay: GR-GFP Redistribution (AID 450;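 active = compounds whose dose series gives a full or clear partial fitted curve of increased nuclear translocation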; note: potency is the fitted concentration of half-maximal effect); settings: U2OS GR-GFP nuclear translocation, laser cytometry, 2 h
Chain of Glucocorticoid receptor (Homo sapiens) (P04150 whole entry, looked up, the tested form may be a part): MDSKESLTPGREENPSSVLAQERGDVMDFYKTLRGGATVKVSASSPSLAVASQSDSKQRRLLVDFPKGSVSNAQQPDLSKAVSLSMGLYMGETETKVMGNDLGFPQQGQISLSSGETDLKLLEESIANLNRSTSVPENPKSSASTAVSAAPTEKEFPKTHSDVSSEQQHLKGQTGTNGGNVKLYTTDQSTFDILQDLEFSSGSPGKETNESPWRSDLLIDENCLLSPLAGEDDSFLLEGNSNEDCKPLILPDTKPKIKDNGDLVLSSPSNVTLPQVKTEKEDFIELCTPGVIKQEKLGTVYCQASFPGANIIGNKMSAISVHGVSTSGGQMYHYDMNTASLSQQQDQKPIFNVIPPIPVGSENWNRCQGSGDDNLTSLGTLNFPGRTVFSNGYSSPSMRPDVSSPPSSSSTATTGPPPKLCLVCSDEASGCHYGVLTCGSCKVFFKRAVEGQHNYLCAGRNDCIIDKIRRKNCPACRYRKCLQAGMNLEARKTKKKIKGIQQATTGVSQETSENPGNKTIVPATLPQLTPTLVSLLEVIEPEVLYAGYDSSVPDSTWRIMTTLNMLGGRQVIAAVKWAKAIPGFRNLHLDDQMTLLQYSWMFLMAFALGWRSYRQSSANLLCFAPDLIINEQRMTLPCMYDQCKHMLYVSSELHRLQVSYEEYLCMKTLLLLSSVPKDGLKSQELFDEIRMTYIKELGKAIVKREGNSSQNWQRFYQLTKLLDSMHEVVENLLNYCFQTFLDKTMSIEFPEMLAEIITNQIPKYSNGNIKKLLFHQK

[5] = target: Glucocorticoid receptor (Homo sapiens) (UniProt P04150); assay: GR-EFC Redistribution (AID 451; calls by dose curve; note: potency is the fitted concentration of half-maximal effect); settings: CHO-K1 GR-EFC translocation, beta-gal luminescence, 2 h
Procedure, shortened: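 Translocation of GR-ED fusion to nuclear EA restores b-gal, read by luminescence after 1 h room-temperature detection. Engineered CHO-K1 biosensor cells, 1,000/well, exposed 2 h at 37 C to titrations up to 46 uM final.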

[6] = target: Mitogen-activated protein kinase 10 (Mus musculus) (UniProt Q61831); assay: JNK3 AlphaScreen Assay (AID 530; active = well fitted curve in either direction with a large enough effect, not every such curve was filed as active;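 note: kinase came from lysate of stimulated human HepG2 cells; signal reports phosphorylation of biotinylated GST-cJun 1-79 at Ser73 with 10 µM ATP; % is set by controls: 0 for no effect and ±100 for the full control effect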); settings: JNK3 lysate, c-Jun phosphorylation; series mostly up to 57.1 µM
Procedure, shortened: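 Kinase buffer: 20 mM Tris-HCl pH 7.6, 10 mM MgCl2, 1 mM DTT, 0.1 mM Na3VO4, 0.01% Tween-20; ATP 10 uM. Substrate biotin-GST-cJun(1-79), enzyme from activated HepG2 lysates. Detection by Ser73 phospho-antibody AlphaScreen.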

[7] = target: Cytochrome P450 3A4 (Homo sapiens) (UniProt P08684); assay: qHTS Assay for Inhibitors and Substrates of Cytochrome P450 3A4 (AID 884); settings: recombinant CYP3A4, Luciferin-PPXE luminescence; series mostly up to 57.1 µM; note: nearly all actives have a fitted effect of over 50% in size; note: potency is the fitted concentration of half-maximal effect
Chain of Cytochrome P450 3A4 (Homo sapiens) (P08684 whole entry, looked up): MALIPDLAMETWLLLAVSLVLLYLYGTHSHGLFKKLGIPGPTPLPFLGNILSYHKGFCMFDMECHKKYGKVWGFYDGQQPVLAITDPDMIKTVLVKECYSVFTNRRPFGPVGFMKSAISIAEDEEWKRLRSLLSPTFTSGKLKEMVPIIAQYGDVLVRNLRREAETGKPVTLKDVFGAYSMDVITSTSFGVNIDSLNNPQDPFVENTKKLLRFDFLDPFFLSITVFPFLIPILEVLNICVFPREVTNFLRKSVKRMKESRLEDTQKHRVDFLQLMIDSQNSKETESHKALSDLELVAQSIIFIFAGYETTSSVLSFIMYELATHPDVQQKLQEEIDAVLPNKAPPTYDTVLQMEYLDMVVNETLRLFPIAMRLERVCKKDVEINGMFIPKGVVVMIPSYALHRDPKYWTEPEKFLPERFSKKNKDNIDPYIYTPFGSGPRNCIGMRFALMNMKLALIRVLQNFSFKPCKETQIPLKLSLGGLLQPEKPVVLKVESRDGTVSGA
Procedure, shortened: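 Luminescent readout of luciferin produced by CYP3A4 (20 nM) dealkylation of Luciferin-PPXE, 25 uM (its KM). NADPH-driven reaction ran 60 min at RT after 10 min compound preincubation; data scaled to 57 uM ketoconazole as 100% inhibition.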

[8] = target: Cytochrome P450 3A4 (Homo sapiens) (UniProt P08684); assay: qHTS Assay for Activators of Cytochrome P450 3A4 (AID 885); settings: recombinant CYP3A4, Luciferin-PPXE luminescence, 60 min; series mostly up to 57.1 µM; note: nearly all actives have a fitted effect of over 65% in size
Procedure, shortened: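 Using 20nM recombinant human CYP3A4 in potassium phosphate (200mM), substrate Luciferin-PPXE at 25uM, luminescent luciferin detection followed a 60-min RT NADPH reaction; data scaled to 57 uM ketoconazole.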

[9] = qHTS Assay for Lipid Storage Modulators (AID 1519; calls by dose curve); settings: Drosophila S3 cells, BODIPY lipid droplet/cell ratio, laser cytometry, cells loaded with oleic acid; for activity change, negative = inhibition: at 57.5 µM (top of the series)
Procedure, shortened: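 Cells seeded at 5,000 per well were treated with compounds over a concentration series and loaded with oleic acid (400 uM, as added). Lipid droplet fluorescence (488 nm excitation, 500-530 nm channel) was read by laser-scanning cytometry and normalized to 20 uM Triacsin C.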

[10] = target: Dual specificity protein kinase CLK4 (Homo sapiens) (UniProt Q9HAZ1); assay: qHTS Assay for Inhibitors of CDC-like Kinase 4 (Kinase-Glo Assay) (AID 1770); settings: recombinant Clk4, Kinase-Glo ATP depletion luminescence; series mostly up to 66.7 µM; note: nearly all actives have a fitted effect of over 65% in size; note: potency is the fitted concentration of half-maximal effect
Chain of Dual specificity protein kinase CLK4 (Homo sapiens) (Q9HAZ1 whole entry, looked up): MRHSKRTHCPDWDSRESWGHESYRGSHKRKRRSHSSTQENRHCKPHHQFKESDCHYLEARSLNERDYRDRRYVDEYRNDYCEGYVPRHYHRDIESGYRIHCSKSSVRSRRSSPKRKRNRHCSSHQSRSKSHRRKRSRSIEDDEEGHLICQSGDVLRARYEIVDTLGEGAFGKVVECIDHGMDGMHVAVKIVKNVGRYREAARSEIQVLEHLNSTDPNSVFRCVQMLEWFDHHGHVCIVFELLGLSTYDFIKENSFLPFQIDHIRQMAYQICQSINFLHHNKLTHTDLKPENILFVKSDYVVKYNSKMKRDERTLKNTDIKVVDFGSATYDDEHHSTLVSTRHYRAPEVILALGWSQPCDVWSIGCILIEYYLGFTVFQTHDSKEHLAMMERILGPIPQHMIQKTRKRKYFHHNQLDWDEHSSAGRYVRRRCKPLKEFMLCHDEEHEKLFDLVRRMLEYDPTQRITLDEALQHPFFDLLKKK
Procedure, shortened: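 25 nM Clk4 with 100 uM RS repeat peptide and 1 uM ATP (final) in Tris pH7.5, 10 mM MgCl2, 4.5 h at room temperature. Remaining ATP measured by Kinase-Glo luciferase luminescence.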

[11] = target: Dual specificity protein kinase CLK4 (Homo sapiens) (UniProt Q9HAZ1); assay: qHTS Assay for Inhibitors of CDC-like Kinase 4 (ADP-Glo Assay) (AID 1771); settings: recombinant CLK4, ADP-Glo luminescence; series mostly up to 80 µM; note: nearly all actives have a fitted effect of over 70% in size; note: potency is the fitted concentration of half-maximal effect
Procedure, shortened: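 In this ADP-Glo format, 1 uM ATP and 100 uM RS peptide served as substrates for 25 nM Clk4 in Mg2+/EGTA/DTT/Triton buffer; reactions ran 1 hr at room temperature before luminescent ADP quantification.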

[12] = target: Dual specificity protein kinase CLK4 (Homo sapiens) (UniProt Q9HAZ1); assay: qHTS Assay for Inhibitors of CDC-like Kinase 4 (ADP-FP Assay) (AID 1795); settings: Transcreener ADP fluorescence polarization; series mostly up to 50 µM; note: nearly all actives have a fitted effect of over 60% in size; note: potency is the fitted concentration of half-maximal effect
Procedure, shortened: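 Recombinant Clk4 (6.25 nM) phosphorylated 100 uM RS repeat peptide with 1 uM ATP in 25 mM Tris pH 7.5, 10 mM MgCl2, 0.5 mM EGTA, 2.5 mM DTT, 0.01% Triton X-100 for 1 h. ADP was detected by Transcreener ADP2 competitive fluorescence polarization after 30 min at room temperature.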

[13] = target: Ubiquitin carboxyl-terminal hydrolase 1 (Homo sapiens) (UniProt O94782); assay: Inhibitors of USP1/UAF1: Pilot qHTS (AID 504865); settings: purified USP1/UAF1, Ub-rhodamine cleavage fluorescence; series mostly up to 54.9 µM;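 note: rhodamine fluorescence freed from ubiquitin-rhodamine substrate followed over time; top concentration of the series differs between compounds; % is set by controls: 0 for no effect and ±100 for the full control effect; nearly all actives have a fitted effect of over 35% in size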
Chain of Ubiquitin carboxyl-terminal hydrolase 1 (Homo sapiens) (O94782 whole entry, looked up): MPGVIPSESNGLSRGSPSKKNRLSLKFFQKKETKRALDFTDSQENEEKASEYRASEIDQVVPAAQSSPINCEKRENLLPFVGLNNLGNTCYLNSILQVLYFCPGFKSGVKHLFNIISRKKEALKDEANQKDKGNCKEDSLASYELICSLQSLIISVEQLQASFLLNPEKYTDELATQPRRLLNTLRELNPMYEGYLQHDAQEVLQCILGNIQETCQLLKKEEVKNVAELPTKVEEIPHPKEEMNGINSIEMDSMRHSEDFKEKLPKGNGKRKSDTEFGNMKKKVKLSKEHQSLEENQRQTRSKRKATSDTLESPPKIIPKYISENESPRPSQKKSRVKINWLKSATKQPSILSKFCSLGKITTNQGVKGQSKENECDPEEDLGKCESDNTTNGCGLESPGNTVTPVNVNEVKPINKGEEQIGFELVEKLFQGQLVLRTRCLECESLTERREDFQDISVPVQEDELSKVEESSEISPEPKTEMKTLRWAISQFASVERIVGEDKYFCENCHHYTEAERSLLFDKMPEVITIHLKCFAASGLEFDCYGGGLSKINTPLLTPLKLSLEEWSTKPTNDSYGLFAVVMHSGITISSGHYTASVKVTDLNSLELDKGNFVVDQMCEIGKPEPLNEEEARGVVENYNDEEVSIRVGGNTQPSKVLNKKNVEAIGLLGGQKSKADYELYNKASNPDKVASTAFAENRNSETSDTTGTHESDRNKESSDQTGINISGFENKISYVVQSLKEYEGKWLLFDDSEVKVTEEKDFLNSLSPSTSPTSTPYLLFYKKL
Procedure, shortened: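 USP1/UAF1 complex at 1 nM preincubated 15 min at room temperature with compound, then Ub-Rho substrate added at 150 nM final. Fluorescence (480/540 nm) read kinetically in 50 mM HEPES pH 7.8, 0.5 mM EDTA, 1 mM TCEP, 0.1 mg/ml BSA, 0.01% Tween-20.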

[14] = Primary qHTS for small molecule stabilizers of the endoplasmic reticulum resident proteome: Secreted ER Calcium Modulated Protein (SERCaMP) assay (AID 1508630); settings: SH-SY5Y GLuc-SERCaMP (Gaussia luciferase released on ER calcium loss) secretion, thapsigargin, luminescence; series mostly up to 38.4 µM; note: % is set by controls: 0 for no effect and ±100 for the full control effect
Procedure, shortened: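 The SH-SY5Y reporter protocol was run at 3 concentrations up to 38.3 uM (primary) or 11 concentrations (follow-up): 16 h compound, 100 nM thapsigargin for 4 h, then extracellular luciferase luminescence.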

[15] = target: 3',5'-cyclic-AMP phosphodiesterase 4B (Homo sapiens) (UniProt Q07343); assay: qHTS Assay for Inhibitors of PDE-IV (AID 607; active = well fitted activation curve with a large enough effect in the main read-out, with a control signal flat, not every such curve was filed as active; note: % of control where 0% means no effect); settings: HEK293 ACTOne CNG channel cells, membrane potential fluorescence; series mostly up to 22.9 µM
Chain of 3',5'-cyclic-AMP phosphodiesterase 4B (Homo sapiens) (Q07343 whole entry, looked up): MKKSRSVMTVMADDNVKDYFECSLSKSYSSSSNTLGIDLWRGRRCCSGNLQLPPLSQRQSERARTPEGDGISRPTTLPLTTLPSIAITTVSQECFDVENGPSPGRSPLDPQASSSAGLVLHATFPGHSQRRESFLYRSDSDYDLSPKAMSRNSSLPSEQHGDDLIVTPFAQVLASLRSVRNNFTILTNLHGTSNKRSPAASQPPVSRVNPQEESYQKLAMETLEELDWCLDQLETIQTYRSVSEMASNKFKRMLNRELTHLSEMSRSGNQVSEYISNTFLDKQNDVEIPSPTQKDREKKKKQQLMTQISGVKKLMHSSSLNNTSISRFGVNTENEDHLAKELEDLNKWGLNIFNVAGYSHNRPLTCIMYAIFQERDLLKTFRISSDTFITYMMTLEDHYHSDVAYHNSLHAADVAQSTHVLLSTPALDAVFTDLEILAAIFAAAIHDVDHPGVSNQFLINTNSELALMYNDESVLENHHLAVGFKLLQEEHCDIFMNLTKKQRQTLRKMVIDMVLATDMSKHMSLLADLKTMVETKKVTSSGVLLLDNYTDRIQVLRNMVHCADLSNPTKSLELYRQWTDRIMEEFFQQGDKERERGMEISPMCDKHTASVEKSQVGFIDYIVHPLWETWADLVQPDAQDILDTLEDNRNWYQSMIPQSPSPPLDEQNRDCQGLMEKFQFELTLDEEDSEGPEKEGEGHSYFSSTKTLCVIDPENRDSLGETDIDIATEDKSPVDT
Procedure, shortened: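 Live HEK293 cells with a modified cyclic nucleotide-gated (CNG) channel report intracellular cAMP via membrane-potential dye fluorescence (ex 535/em 590 nm). Endogenous PDE-IV was targeted. Compounds were tested at up to 22.9 uM final; RO 20-1724 100 uM served as control.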

[16] = qHTS Assay for Identification of Small Molecule Agonists for Hypoxia Response Element Signaling Pathway (AID 914; active = well fitted activation curve with a large enough effect in the signal ratio, with a control signal flat, not every such curve was filed as active; the % refers to the signal ratio; note: potency is the fitted concentration of half-maximal effect; for activation: % of control where 0% means no effect); settings: ME-180 HRE-bla reporter, beta-lactamase ratio, CoCl2, 17 h; activation: stronger effect = higher value
Procedure, shortened: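 HRE-bla ME-180 cells with beta-lactamase reporter under hypoxia response element, compounds with EC50 CoCl2 for 17 hours at 37 C. CCF4 substrate, 460nm/530nm emission ratio gave %Activity; AC50 from titration series.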

[17] = AP1 Signaling Pathway (AID 357; active = well fitted curve in either direction with a large enough effect, not every such curve was filed as active;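 note: ME-180 reporter cells stimulated with EGF at its EC50 level; % is set by controls: 0 for no effect and ±100 for the full control effect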); settings: ME-180 (cervical carcinoma) AP-1-bla reporter, EGF-induced, beta-lactamase ratio, 5 h; at 7.69 µM (top of the series) unless noted
Procedure, shortened: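 A ratiometric CCF4 readout (405 nm excitation; 460 and 530 nm emission) quantified AP-1-driven beta-lactamase in ME-180 cells after 5 h with compound and EC50 EGF; AC50 values were derived for activators and inhibitors.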

[18] = NFAT Signaling Pathway (AID 444; active = well fitted curve in either direction with a large enough effect, not every such curve was filed as active); settings: Jurkat NFAT-bla M1, carbachol, beta-lactamase ratio, 5 h; at 7.69 µM (top of the series) unless noted
Procedure, shortened: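 Read-out: CCF4 FRET ratio (460 nm/530 nm) after 1 h RT dye loading, used for %activity and AC50 from titration series. Cells: Jurkat NFAT-β-lactamase/M1 line, treated with compound plus 1 uM carbachol for 5 h, 37 °C.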

[19] = target: Cytochrome P450 2C9 (Homo sapiens) (UniProt P11712); assay: qHTS Assay for Inhibitors and Substrates of Cytochrome P450 2C9 (AID 883); settings: recombinant CYP2C9, luciferin-H luminescence, 60 min; series mostly up to 57.1 µM; note: % is set by controls: 0 for no effect and ±100 for the full control effect; nearly all actives have a fitted effect of over 60% in size
Chain of Cytochrome P450 2C9 (Homo sapiens) (P11712 whole entry, looked up): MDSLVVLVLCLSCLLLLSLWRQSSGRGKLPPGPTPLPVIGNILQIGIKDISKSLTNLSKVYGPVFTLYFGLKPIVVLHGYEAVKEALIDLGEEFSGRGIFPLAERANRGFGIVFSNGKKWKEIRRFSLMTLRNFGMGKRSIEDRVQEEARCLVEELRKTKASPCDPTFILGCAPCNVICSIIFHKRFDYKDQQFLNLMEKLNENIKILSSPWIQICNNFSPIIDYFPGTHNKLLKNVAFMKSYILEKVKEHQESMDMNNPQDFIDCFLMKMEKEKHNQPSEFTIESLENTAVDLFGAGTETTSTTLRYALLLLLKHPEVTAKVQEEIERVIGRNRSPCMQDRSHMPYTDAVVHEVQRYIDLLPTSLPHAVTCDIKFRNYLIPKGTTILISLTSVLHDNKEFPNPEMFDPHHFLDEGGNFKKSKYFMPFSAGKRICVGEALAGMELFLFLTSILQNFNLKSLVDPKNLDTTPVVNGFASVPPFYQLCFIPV
Procedure, shortened: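 Turnover of Luciferin-H (100uM, KM) by 10nM human CYP2C9 was measured over 60 min at 37C with NADPH regeneration; inhibitors and some substrates reduce luminescence. Data normalized to sulphaphenazole 57uM.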

[20] = measured here: cell count channel max response
[21] = measured here: lipid channel max response

c1ccc(CNc2ncnc3ccc(-c4cccnc4)cc23)cc1
14%: max response [9, 20]
active: Potency [2] 0.126 µM | Potency [7] 1.26 µM | Potency [10] 3.16 µM | Potency [11] 3.16 µM | Potency [12] 2.24 µM
9.68%: max response [9, 21]
inactive: Potency [1] > 11.4 µM | activity, negative = inhibition [3] -1.78% | Potency [4] > 46 µM | Potency [5] > 46 µM | outcome [6] | Potency [8] | activity change, negative = inhibition [9] -2.12% | Potency [13] | Potency [14]

CN1CCN(c2ncc3nc(-c4cc(F)cc(F)c4)c(=O)n(CCc4ccccc4)c3n2)CC1
active: Potency [16] 3.16 µM
inactive: Potency [1] > 11.4 µM | Potency [2] | Potency [4] > 9.22 µM | Potency [5] > 46 µM | outcome [6] | Potency [15] | Potency [8] | activity change, negative = inhibition [9] -3.87% | Potency [10] | Potency [11] | Potency [12] | Potency [13] | Potency [14]
10.6%: max response [9, 20]
3.66%: max response [9, 21]

COc1ccc(Oc2ncc3nc(-c4ccc(OC)cc4)c(=O)n(C4CC4)c3n2)cc1
inactive: Potency [1] > 11.4 µM | activity change, negative = inhibition [17] -17.1% | activity change, negative = inhibition [18] 18.7% | activity, negative = inhibition [3] -1.53% | Potency [4] > 9.22 µM | outcome [6] | Potency [15] | activation [16] 12.9% | activity change, negative = inhibition [9] -0.219% | Potency [10] | Potency [11] | Potency [12] | Potency [13] | Potency [14]
4.42%: max response [9, 20]
-0.829%: max response [9, 21]

COCCn1c(=O)cnc2cnc(Nc3cccc(OC)c3)nc21
-29.7%: max response [9, 21]
active: Potency [2] 0.794 µM | Potency [10] 2.24 µM | Potency [11] 1.78 µM | Potency [12] 1.26 µM
-13.4%: max response [9, 20]
inactive: Potency [1] > 11.4 µM | activity change, negative = inhibition [18] -0.925% | Potency [4] > 9.22 µM | Potency [15] | Potency [8] | activity change, negative = inhibition [9] -15.5% | Potency [13] | Potency [14]

CN(C)c1ncc2nc(-c3ccc(F)cc3)c(=O)n(Cc3ccc(F)cc3)c2n1
25.7%: max response [9, 21]
active: Potency [16] 3.16 µM
inactive: Potency [1] > 11.4 µM | Potency [2] | Potency [4] > 9.22 µM | Potency [5] > 46 µM | outcome [6] | Potency [15] | Potency [19] | Potency [7] | activity change, negative = inhibition [9] 5.32% | Potency [10] | Potency [11] | Potency [12] | Potency [13] | Potency [14]
19.6%: max response [9, 20]

Cc1noc(C)c1-c1cc(N2CCN(C)CC2)ncn1
22.8%: max response [9, 20]
26.7%: max response [9, 21]
active: Potency [2] 10 µM
inactive: Potency [1] > 11.4 µM | activity change, negative = inhibition [18] -0.822% | activity, negative = inhibition [3] 7.9% | Potency [4] > 46 µM | Potency [5] > 46 µM | outcome [6] | Potency [15] | activity change, negative = inhibition [19] 31% [at 2.29 µM] | activity change, negative = inhibition [9] 3.89% | Potency [10] | Potency [11] | Potency [12] | Potency [13] | Potency [14]
